# Columns and labels:
# Experiment in all cases: DAPPL (digital affinity profiling via proximity ligation, sequencing); 10 mM Tris-HCl pH 7.5, 50 mM NaCl, 1 mM DTT, 4% glycerol, room temperature, 30 min; GST-TFs on glutathione beads, 16-mer random dsDNA library, 0.1% formaldehyde crosslink after washing; high values mean tight binding
# FLI1 = biological target: T1, FLI1 (Homo sapiens, UniProt Q01543 1-452); conditions: protein: recombinant; tags: N-terminal GST; dsDNA, one strand shown
# T1 sequence: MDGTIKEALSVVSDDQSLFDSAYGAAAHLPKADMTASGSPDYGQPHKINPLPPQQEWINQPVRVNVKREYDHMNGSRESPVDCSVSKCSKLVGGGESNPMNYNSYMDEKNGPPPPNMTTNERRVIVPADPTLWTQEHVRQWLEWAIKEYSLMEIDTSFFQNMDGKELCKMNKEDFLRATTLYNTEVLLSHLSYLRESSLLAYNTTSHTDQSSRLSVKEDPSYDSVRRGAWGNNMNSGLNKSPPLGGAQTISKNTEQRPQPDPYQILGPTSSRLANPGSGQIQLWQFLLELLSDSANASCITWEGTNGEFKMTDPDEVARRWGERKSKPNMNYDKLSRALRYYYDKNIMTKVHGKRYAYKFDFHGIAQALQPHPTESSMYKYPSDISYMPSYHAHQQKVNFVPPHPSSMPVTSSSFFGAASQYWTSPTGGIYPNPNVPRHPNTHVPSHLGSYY
# How it was run: (§1)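 Human transcription factors carrying a GST fusion were produced in yeast, bound to glutathione beads, tagged with DNA barcodes and pooled together with a tag-only sample. Each pool was held with 200 nmole of a random double-stranded 16-mer DNA library in Tris/NaCl/DTT/glycerol buffer for 30 min at room temperature, then washed, crosslinked in 0.1% formaldehyde, proximity-ligated with BsaI/T4 ligase (1 h, 37 °C), PCR-amplified and sequenced on an Illumina NextSeq500. Binding signal is the read frequency of each hexamer for a given factor divided by its frequency in the tag-only sample.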
# ELK1 = biological target: T2, ELK1 (Homo sapiens, UniProt P19419 1-428); conditions: protein: recombinant; tags: N-terminal GST; dsDNA, one strand shown
# T2 sequence: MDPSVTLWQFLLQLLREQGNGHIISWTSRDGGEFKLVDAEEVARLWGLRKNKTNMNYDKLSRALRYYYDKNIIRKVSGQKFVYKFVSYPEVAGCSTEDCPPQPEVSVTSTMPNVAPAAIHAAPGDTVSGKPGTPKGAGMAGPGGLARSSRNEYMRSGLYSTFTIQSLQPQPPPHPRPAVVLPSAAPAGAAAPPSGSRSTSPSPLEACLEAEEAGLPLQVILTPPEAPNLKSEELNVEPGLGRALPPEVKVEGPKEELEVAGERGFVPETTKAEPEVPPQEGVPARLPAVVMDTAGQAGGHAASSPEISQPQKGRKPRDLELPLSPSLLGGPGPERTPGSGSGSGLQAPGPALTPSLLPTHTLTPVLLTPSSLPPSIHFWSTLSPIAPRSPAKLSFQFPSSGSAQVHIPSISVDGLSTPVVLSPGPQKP
# How it was run: as §1
# GABPA = biological target: T3, GABPA (Homo sapiens, UniProt Q06546 1-454); conditions: protein: recombinant; tags: N-terminal GST; dsDNA, one strand shown
# T3 sequence: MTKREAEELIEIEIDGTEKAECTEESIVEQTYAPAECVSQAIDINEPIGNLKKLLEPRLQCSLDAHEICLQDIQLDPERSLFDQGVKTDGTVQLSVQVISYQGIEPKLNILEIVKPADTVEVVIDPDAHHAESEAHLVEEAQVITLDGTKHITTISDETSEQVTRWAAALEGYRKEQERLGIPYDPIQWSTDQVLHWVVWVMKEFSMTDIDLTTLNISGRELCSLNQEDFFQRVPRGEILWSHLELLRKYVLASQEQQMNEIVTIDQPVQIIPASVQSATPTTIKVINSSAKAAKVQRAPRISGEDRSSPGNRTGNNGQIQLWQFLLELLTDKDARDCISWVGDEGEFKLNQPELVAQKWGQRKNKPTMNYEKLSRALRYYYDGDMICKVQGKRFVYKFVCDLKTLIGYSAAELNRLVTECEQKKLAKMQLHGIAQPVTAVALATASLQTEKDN
# How it was run: as §1
# ERG = biological target: T4, ERG (Homo sapiens, UniProt P11308 1-479); conditions: protein: recombinant; tags: N-terminal GST; dsDNA, one strand shown
# T4 sequence: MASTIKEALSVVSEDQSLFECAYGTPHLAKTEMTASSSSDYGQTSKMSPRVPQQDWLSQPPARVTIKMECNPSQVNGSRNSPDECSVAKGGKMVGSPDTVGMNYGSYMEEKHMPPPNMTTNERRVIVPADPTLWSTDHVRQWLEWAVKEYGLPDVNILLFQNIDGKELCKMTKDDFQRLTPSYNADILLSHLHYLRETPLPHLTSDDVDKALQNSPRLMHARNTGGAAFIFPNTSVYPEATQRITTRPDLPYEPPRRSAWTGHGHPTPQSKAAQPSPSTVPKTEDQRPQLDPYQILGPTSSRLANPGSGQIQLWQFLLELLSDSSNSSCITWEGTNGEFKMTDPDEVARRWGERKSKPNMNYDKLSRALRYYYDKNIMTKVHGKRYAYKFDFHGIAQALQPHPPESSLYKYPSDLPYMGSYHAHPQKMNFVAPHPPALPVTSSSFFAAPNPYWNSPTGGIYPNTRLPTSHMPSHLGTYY
# How it was run: as §1
# ELF1 = ELF1 (Homo sapiens, UniProt P32519 1-619); conditions: protein: recombinant; tags: N-terminal GST; dsDNA, one strand shown
# How it was run: as §1
# EHF = biological target: T5, EHF (Homo sapiens, UniProt Q9NZC4 1-300); conditions: protein: recombinant; tags: N-terminal GST; dsDNA, one strand shown
# T5 sequence: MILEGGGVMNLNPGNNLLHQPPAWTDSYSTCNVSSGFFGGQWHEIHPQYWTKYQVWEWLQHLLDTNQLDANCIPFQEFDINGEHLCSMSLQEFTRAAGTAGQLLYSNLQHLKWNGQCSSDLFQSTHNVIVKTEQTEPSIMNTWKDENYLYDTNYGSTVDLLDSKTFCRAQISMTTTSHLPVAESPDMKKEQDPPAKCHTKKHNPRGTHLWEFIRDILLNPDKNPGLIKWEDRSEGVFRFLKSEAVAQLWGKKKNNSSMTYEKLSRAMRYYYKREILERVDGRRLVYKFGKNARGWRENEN
# How it was run: as §1
# SPI1 = SPI1 (Homo sapiens, UniProt P17947 1-270); conditions: protein: recombinant; tags: N-terminal GST; dsDNA, one strand shown
# How it was run: as §1
# SPIB = SPIB (Homo sapiens, UniProt Q01892 1-262); conditions: protein: recombinant; tags: N-terminal GST; dsDNA, one strand shown
# How it was run: as §1
# ELK3 = biological target: T6, ELK3 (Homo sapiens, UniProt P41970 1-407); conditions: protein: recombinant; tags: N-terminal GST; dsDNA, one strand shown
# T6 sequence: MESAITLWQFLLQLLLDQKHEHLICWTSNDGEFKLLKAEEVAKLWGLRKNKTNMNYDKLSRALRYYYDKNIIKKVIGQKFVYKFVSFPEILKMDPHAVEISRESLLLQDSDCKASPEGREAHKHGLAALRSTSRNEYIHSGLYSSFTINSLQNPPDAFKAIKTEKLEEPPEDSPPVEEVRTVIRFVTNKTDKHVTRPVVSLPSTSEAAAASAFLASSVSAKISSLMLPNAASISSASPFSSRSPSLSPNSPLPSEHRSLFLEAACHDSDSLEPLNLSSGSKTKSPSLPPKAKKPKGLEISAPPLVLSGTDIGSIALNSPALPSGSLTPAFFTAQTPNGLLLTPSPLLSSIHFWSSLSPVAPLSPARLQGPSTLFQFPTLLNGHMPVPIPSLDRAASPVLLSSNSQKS
# How it was run: as §1
# FEV = biological target: T7, FEV (Homo sapiens, UniProt Q99581 1-238); conditions: protein: recombinant; tags: N-terminal GST; dsDNA, one strand shown
# T7 sequence: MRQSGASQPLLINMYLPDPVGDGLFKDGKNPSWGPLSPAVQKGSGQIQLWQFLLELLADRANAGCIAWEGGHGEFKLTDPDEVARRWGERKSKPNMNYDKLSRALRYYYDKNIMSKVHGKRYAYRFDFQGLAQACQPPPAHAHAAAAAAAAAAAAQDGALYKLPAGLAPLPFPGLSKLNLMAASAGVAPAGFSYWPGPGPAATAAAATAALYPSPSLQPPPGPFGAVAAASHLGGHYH
# How it was run: as §1
# ETV5 = ETV5 (Homo sapiens, UniProt P41161 1-510); conditions: protein: recombinant; tags: N-terminal GST; dsDNA, one strand shown
# How it was run: as §1
# HSF1 = HSF1 (Homo sapiens, UniProt Q00613 1-529); conditions: protein: recombinant; tags: N-terminal GST; chain copies: 3; dsDNA, one strand shown
# How it was run: as §1
# SPIC = biological target: T8, SPIC (Homo sapiens, UniProt Q8N5J4 1-248); conditions: protein: recombinant; tags: N-terminal GST; dsDNA, one strand shown
# T8 sequence: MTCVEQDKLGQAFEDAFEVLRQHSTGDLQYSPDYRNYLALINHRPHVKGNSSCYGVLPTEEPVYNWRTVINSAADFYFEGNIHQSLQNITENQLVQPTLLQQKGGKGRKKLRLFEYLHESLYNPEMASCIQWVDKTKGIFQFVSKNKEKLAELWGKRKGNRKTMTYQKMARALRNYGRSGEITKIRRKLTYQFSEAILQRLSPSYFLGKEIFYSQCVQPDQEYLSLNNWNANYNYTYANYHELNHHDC
# How it was run: as §1
# ELF4 = ELF4 (Homo sapiens, UniProt Q99607 1-663); conditions: protein: recombinant; tags: N-terminal GST; dsDNA, one strand shown
# How it was run: as §1
# ELK4 = biological target: T9, ELK4 (Homo sapiens, UniProt P28324-2 1-405); conditions: protein: recombinant; tags: N-terminal GST; dsDNA, one strand shown
# T9 sequence: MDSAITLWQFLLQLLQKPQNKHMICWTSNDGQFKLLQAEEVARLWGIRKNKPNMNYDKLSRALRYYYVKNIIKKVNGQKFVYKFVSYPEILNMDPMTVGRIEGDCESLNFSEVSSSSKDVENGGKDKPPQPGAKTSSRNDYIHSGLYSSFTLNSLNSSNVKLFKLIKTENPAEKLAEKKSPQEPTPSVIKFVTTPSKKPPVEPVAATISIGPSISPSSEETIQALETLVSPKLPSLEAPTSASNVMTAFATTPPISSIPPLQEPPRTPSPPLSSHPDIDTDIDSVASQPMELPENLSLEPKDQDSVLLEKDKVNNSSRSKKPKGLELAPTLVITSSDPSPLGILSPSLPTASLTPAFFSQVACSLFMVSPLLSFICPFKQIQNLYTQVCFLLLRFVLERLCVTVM
# How it was run: as §1
# ETV2 = biological target: T10, ETV2 (Homo sapiens, UniProt O00321 1-342); conditions: protein: recombinant; tags: N-terminal GST; dsDNA, one strand shown
# T10 sequence: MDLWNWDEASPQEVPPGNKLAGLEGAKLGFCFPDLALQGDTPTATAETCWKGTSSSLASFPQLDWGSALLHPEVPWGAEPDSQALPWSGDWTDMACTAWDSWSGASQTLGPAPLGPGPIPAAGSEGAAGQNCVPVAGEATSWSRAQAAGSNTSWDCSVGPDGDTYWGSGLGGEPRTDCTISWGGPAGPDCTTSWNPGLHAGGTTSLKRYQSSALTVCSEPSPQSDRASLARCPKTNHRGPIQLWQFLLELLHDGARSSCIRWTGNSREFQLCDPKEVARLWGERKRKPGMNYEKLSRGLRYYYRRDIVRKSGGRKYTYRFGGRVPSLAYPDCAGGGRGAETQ
# How it was run: as §1
# ELF3 = biological target: T11, ELF3 (Homo sapiens, UniProt P78545 1-371); conditions: protein: recombinant; tags: N-terminal GST; dsDNA, one strand shown
# T11 sequence: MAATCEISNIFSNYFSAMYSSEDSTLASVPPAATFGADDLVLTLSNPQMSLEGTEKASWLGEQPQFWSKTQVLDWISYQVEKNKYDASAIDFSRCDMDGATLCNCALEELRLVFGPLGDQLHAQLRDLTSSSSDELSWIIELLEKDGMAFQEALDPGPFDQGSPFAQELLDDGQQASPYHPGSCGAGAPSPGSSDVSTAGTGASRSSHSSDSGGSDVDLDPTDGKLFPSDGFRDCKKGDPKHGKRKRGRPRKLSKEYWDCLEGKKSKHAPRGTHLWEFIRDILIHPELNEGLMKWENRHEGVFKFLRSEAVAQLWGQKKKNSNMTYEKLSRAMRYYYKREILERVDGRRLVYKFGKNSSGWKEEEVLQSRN
# How it was run: as §1
# CRX = CRX (Homo sapiens, UniProt O43186 1-299); conditions: protein: recombinant; tags: N-terminal GST; dsDNA, one strand shown
# How it was run: as §1
# ETV1 = ETV1 (Homo sapiens, UniProt P50549 1-477); conditions: protein: recombinant; tags: N-terminal GST; dsDNA, one strand shown
# How it was run: as §1
# SPIB, sequence (Q01892 whole entry): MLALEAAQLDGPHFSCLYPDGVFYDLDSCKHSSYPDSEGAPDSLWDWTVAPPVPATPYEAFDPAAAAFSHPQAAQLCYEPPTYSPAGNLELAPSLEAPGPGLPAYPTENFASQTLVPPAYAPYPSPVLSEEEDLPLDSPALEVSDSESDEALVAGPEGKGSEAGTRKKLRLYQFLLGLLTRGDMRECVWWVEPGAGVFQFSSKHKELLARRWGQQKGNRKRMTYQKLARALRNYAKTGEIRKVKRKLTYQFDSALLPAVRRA
# ETV1, sequence (P50549 whole entry): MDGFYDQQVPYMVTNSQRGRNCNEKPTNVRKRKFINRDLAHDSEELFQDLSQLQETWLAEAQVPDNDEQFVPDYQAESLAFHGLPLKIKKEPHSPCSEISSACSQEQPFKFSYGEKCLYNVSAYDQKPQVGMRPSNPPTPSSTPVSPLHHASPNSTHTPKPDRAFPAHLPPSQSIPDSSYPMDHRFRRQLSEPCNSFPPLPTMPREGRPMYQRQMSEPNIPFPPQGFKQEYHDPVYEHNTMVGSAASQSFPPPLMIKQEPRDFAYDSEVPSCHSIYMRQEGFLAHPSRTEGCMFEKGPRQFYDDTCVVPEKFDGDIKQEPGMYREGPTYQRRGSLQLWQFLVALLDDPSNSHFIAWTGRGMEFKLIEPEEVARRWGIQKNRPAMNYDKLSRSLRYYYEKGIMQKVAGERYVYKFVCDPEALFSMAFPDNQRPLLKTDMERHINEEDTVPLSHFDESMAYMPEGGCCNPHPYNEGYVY
# HSF1, sequence (Q00613 whole entry): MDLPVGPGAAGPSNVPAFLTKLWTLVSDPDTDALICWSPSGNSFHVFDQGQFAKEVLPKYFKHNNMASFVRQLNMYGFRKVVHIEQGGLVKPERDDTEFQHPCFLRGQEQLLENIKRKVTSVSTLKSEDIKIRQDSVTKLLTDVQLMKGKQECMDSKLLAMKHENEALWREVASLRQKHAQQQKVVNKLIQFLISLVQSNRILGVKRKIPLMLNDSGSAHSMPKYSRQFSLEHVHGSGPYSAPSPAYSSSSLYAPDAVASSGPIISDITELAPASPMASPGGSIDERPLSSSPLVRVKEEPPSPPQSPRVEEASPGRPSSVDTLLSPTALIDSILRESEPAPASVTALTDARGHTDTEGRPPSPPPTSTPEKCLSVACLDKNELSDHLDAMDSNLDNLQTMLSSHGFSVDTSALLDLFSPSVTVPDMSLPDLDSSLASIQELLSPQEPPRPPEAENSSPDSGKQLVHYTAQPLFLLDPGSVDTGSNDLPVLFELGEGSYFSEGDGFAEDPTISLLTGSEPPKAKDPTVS
# ETV5, sequence (P41161 whole entry): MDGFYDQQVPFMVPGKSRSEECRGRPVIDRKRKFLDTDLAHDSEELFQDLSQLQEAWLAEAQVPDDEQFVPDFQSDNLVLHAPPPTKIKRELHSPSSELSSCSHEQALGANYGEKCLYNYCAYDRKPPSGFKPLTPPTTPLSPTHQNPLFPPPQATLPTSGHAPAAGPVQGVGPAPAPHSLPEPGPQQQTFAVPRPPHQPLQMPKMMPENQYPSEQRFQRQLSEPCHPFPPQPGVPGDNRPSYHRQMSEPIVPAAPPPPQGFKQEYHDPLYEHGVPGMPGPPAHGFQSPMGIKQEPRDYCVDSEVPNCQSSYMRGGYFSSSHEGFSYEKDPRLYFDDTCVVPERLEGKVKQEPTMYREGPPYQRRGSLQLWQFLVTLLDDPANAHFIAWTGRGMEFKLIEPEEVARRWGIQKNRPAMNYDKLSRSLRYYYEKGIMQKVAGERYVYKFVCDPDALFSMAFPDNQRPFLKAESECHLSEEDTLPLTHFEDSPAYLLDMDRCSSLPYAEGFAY
# ELF1, sequence (P32519 whole entry): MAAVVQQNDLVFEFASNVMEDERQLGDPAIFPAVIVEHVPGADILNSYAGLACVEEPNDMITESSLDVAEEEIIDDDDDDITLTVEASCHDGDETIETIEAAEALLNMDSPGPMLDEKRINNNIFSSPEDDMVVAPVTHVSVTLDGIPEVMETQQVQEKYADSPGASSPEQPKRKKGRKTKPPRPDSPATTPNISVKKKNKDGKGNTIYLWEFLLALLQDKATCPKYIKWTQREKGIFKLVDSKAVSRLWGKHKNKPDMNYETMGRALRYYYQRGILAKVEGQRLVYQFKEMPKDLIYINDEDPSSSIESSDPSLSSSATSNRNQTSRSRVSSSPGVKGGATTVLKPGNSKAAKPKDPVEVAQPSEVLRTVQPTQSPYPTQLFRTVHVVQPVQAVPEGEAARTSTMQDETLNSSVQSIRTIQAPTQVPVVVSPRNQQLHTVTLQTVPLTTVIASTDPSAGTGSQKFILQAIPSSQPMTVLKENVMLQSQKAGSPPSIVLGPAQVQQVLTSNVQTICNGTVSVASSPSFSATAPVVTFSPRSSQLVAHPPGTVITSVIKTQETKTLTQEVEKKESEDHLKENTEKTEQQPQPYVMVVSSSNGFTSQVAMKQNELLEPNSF
# CRX, sequence (O43186 whole entry): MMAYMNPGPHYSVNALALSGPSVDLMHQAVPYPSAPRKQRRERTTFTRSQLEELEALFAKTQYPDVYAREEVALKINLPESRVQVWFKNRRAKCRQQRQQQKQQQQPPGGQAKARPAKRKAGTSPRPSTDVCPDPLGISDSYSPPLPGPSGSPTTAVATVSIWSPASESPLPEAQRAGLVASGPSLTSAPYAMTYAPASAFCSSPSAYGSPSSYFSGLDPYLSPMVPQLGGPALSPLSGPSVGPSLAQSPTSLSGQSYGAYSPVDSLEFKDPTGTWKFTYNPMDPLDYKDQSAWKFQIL
# ELF4, sequence (Q99607 whole entry): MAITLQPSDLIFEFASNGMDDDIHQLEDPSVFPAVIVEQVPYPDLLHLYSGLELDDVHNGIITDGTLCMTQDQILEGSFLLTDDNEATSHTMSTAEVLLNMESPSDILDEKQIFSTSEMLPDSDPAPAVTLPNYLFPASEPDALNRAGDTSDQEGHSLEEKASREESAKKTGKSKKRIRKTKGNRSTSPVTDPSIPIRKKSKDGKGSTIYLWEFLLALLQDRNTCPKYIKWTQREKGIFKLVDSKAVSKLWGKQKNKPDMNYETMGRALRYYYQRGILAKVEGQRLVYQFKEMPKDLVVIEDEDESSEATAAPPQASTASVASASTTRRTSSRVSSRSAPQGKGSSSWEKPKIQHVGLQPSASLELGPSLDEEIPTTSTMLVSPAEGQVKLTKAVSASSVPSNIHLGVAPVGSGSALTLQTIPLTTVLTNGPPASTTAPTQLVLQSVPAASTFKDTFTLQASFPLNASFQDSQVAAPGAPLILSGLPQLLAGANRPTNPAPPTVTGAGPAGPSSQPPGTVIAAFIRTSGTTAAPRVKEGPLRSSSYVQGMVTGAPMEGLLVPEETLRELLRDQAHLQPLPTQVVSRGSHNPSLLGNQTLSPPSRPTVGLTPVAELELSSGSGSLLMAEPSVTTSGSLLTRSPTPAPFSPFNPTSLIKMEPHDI
sequence,measurement,setting,value
TTTTTG,binding signal,FLI1,"1.43 fold enrichment (6-mer frequency, TF over GST control)"
same,binding signal,ELK1,"1.29 fold enrichment (6-mer frequency, TF over GST control)"
same,binding signal,GABPA,"1.38 fold enrichment (6-mer frequency, TF over GST control)"
same,binding signal,ERG,"1.33 fold enrichment (6-mer frequency, TF over GST control)"
same,binding signal,ELF1,"1.4 fold enrichment (6-mer frequency, TF over GST control)"
same,binding signal,EHF,"1.27 fold enrichment (6-mer frequency, TF over GST control)"
same,binding signal,SPI1,"1.54 fold enrichment (6-mer frequency, TF over GST control)"
same,binding signal,SPIB,"1.5 fold enrichment (6-mer frequency, TF over GST control)"
same,binding signal,ELK3,"1.4 fold enrichment (6-mer frequency, TF over GST control)"
same,binding signal,FEV,"1.33 fold enrichment (6-mer frequency, TF over GST control)"
same,binding signal,ETV5,"1.42 fold enrichment (6-mer frequency, TF over GST control)"
same,binding signal,HSF1,"1.24 fold enrichment (6-mer frequency, TF over GST control)"
same,binding signal,SPIC,"1.39 fold enrichment (6-mer frequency, TF over GST control)"
same,binding signal,ELF4,"1.45 fold enrichment (6-mer frequency, TF over GST control)"
same,binding signal,ELK4,"1.5 fold enrichment (6-mer frequency, TF over GST control)"
same,binding signal,ETV2,"1.51 fold enrichment (6-mer frequency, TF over GST control)"
same,binding signal,ELF3,"1.44 fold enrichment (6-mer frequency, TF over GST control)"
same,binding signal,CRX,"1.31 fold enrichment (6-mer frequency, TF over GST control)"
same,binding signal,ETV1,"1.48 fold enrichment (6-mer frequency, TF over GST control)"

# — article PMC7862700, “An all-to-all approach to the identification of sequence-specific readers for epigenetic DNA modifications on cytosine”
